In the library only some 2.8% were active in any assay of this set; here they are far more common.
Pol kappa inh-1: DNA polymerase kappa (human) inhibition; purified Pol kappa, fluorescent DNA synthesis assay, 10 min; Potency, µM (series often up to 107 µM), for the others: at the top dose activity, negative = inhibition, hits mostly inhibitors; actives 0.53% (n = 400,000); note: potency is the fitted concentration of half-maximal effect; % is set by controls: 0 for no effect and ±100 for the full control effect
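10 nM Pol kappa was preincubated with compounds for 15 min at room temperature. Reaction started with 50 nM (final) substrate. Fluorescence read kinetically at 0 and 10 min.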
PI5P4Ka inh: inhibitors of human PI5P4K alpha; P48426; AID 652105; PI5P4Kalpha enzyme, ADP-Glo luminescence, 60 min; hits give low values; max response, %; actives 1.2% (n = 330,000); active = max response of -50% or lower; inconclusive = between -30% and -50%; inactive = -30% or higher; note: value at the top dose of about 77 µM; % is set by controls: 0 for no effect and ±100 for the full control effect
Target sequence (P48426 whole entry, looked up): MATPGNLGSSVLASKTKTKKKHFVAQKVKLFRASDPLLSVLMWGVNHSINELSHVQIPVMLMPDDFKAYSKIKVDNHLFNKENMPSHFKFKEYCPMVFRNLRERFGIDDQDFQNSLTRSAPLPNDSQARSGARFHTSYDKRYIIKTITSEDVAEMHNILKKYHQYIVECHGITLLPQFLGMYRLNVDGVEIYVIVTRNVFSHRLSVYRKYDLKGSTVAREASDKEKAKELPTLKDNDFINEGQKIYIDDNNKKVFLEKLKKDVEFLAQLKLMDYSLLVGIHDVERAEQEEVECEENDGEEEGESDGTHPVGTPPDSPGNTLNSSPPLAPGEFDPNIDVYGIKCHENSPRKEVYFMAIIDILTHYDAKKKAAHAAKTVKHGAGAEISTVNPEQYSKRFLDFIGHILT
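ADP-Glo luminescence end-point after a 60 min room-temperature kinase reaction. PI5P4Kalpha and substrate in HEPES pH 7.4 buffer with EGTA, 0.1% CHAPS and 5% DMSO; ATP at 5 microM final.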
POLB inh: DNA polymerase beta (human) inhibition | P06746 | Pol beta primer extension/strand displacement, fluorescence kinetic | Potency, µM (top dose mostly 114 µM), inactives show at the highest dose activity change, negative = inhibition, usual class: inhibitors | actives 1.3% (n = 340,000) | AID 485314; note: potency is the fitted concentration of half-maximal effect; % is set by controls: 0 for no effect and ±100 for the full control effect
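Pol beta (10 nM) and compounds were preincubated 15 min at room temperature, then 50 nM substrate (final) started primer extension/strand displacement. Reads were taken at 0 and 10 min; concentration-response data were fitted to a four-parameter Hill equation.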
FEN1 inh-1: human FEN1 inhibition; P39748; Recombinant FEN1 flap cleavage, fluorescence, 15 min; Potency, µM (titrated, usually from 114 µM), for the others: at the highest dose activity change, negative = inhibition, actives largely listed as inhibitors; actives 0.35% (n = 390,000); AID 588795; note: potency is the fitted concentration of half-maximal effect; % is set by controls: 0 for no effect and ±100 for the full control effect; nearly all actives have a fitted effect of over 65% in size
Target sequence (P39748 whole entry, looked up): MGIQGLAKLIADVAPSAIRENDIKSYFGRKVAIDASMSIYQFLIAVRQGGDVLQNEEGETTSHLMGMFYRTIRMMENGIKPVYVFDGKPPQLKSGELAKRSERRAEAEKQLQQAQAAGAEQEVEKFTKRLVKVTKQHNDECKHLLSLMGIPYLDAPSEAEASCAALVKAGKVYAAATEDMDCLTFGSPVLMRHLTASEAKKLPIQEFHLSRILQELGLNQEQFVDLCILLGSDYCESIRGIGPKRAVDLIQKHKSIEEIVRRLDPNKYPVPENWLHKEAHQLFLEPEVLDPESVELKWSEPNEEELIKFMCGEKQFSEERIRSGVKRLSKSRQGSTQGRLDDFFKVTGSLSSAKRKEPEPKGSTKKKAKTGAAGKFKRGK
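Reaction started by adding substrate (50 nM final) to 10 nM enzyme after 15 min room-temperature compound preincubation. Reads at 0 and 15 min, with data normalized and fitted to a four-parameter Hill equation.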
Pol eta inh-1: blocks human DNA polymerase eta activity. recombinant Pol eta, fluorescent DNA replication assay. Q9Y253. Potency, µM (top dose mostly 114 µM), for inactives: at the top dose activity change, negative = inhibition, most hits filed as inhibitors. actives 1.2% (n = 390,000); note: potency is the fitted concentration of half-maximal effect; % is set by controls: 0 for no effect and ±100 for the full control effect
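Pol eta (10 nM) was preincubated with compounds for 15 min at room temperature, after which fluorescent replication substrate (50 nM final) was added to start the reaction. Fluorescence was read kinetically at 0 and 10 min.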
Pol iota inh: DNA polymerase iota (human) inhibition | Q9UNA4 | AID 588590 | actives 1% (n = 390,000) | Pol iota fluorescent replication assay, 10 min | Potency, µM (doses to about 115 µM), without a hit: at the top dose activity, negative = inhibition, hits mostly inhibitors; note: potency is the fitted concentration of half-maximal effect
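Fluorescent replication assay read twice, at 0 min and 10 min after adding 50 nM (final) substrate. Enzyme (10 nM) and compounds were first incubated 15 min at room temperature; enzyme-free buffer wells were negative controls.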
BAZ2B confirm: confirmation of human BAZ2B bromodomain inhibitors. shares compounds with Pol kappa inh-1. AlphaScreen BAZ2B / biotin-H3K14Ac peptide displacement. Potency, µM, usual class: inhibitors. actives 100% (n = 25); calls by dose curve
AlphaScreen ctr: interferes with AlphaScreen signal in BAZ2B counterscreen | shares compounds with Pol kappa inh-1 | AlphaScreen biotin-His6 peptide bead counterscreen, signal decrease | Potency, µM (series often up to 57.1 µM), for the others: at the top dose activity change, negative = inhibition, most hits filed as inhibitors | 25 tested, under 10 active;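 active = clear concentration-dependent signal drop in the bead assay lacking the target, so a primary-screen artifact; inconclusive = weak, partial or single-dose response; inactive = no response, so a real primary hit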
PGK validate: TbPGK inhibition, hit validation; shares compounds with Pol kappa inh-1; TbPGK coupled GAPDH assay, Kinase-Glo luminescence; Potency, µM (titrated, usually from 57.5 µM), for inactives: at the top dose activity change, negative = inhibition, most hits filed as inhibitors; actives 79% (n = 500); AID 686980; note: potency is the fitted concentration of half-maximal effect; % is set by controls: 0 for no effect and ±100 for the full control effect; nearly all actives have a fitted effect of over 65% in size
Pol iota confirm: Inhibitors of human DNA polymerase iota, confirmation | shares compounds with Pol kappa inh-1 | Pol iota primer extension, TAMRA/BHQ fluorescence | Potency, µM, usual class: inhibitors | actives 77% (n = 1,500); note: potency is the fitted concentration of half-maximal effect
Pol kappa inh-2: Pol kappa (human) inhibition, cherry-pick confirmation. shares compounds with Pol eta inh-1. purified Pol-kappa, fluorescent strand-displacement substrate. Potency, µM, hits mostly inhibitors. actives 76% (n = 920). AID 720501; note: potency is the fitted concentration of half-maximal effect
Pol eta inh-2: Pol eta (human) inhibition, cherry-pick confirmation | Pol eta primer extension, TAMRA/BHQ fluorescence, 10 min | Potency, µM, most hits filed as inhibitors | shares compounds with Pol eta inh-1 | actives 64% (n = 2,600); note: potency is the fitted concentration of half-maximal effect
FEN1 inh-2: FEN1 inhibition, cherry-pick retest; AID 720498; shares compounds with FEN1 inh-1; FEN1 flap cleavage, TAMRA/BHQ2 fluorogenic DNA substrate; actives 79% (n = 880); Potency, µM, most hits filed as inhibitors; note: potency is the fitted concentration of half-maximal effect; nearly all actives have a fitted effect of over 60% in size
* marks the source's active call; other numbers are inactive results; ? = inconclusive; nt = no result shown; [ ] = remark or other dose. Unless noted, calls come from the whole dose curve; as a rule, active = well fitted curve in the direction sought with a large enough effect; inconclusive = small, poorly fitted or top-dose-only effect, or another doubt; inactive = no such curve, though single readings can be large; an effect the other way counts as inactive or inconclusive.

SMILES	Pol kappa inh-1	PI5P4Ka inh	POLB inh	FEN1 inh-1	Pol eta inh-1	Pol iota inh	Pol iota confirm	Pol eta inh-2	FEN1 inh-2	others
O=C1CC2OCC=C3CN4CCC56c7ccccc7N1C5C2C3CC46 (centres undefined)	8%[60.1 µM]	nt	nt	nt	nt	nt	nt	nt	nt
O=C(CSc1nc(-c2ccc(F)cc2)nc2c1Cc1ccccc1O2)Nc1cccc(C(=O)O)c1	8.9µM*	?	2.8µM*	?	10µM*	5.6µM*	3.4*	76*	27*	BAZ2B confirm=28*;AlphaScreen ctr=-25%;PGK validate=1.6µM*
CN1C(=O)C(=Cc2ccc(Sc3ccccc3)o2)C(=O)N(C)C1=S	?	?	nt	-18%	45µM*	?	?	38*	85*	Pol kappa inh-2=17*
CCOC(=O)C1=C(C)N=c2s/c(=C\c3ccc(OCC(=O)O)cc3)c(=O)n2C1c1ccc(Cl)cc1 (centres undefined)	50µM*	0	22µM*	?	?	?	21*	nt	76*	BAZ2B confirm=14*;AlphaScreen ctr=-19%;PGK validate=4.6µM*
C=CCn1c(CSc2ccccc2[N+](=O)[O-])n[nH]c1=S	50µM*	-74*	10µM*	?	13µM*	8.9µM*	53*	24*	76*
CNc1ccc2nc3ccccc3[n+](C)c2c1	20µM*	4	28µM*	?	50µM*	35µM*	75*	67*	38*	Pol kappa inh-2=19*
COc1ccc(N2C(=O)CC(=O)NC2=O)cc1	-9%	nt	-14%	-6%	-6%	-10%	nt	nt	nt
O=c1[nH]c(=O)n(Cc2ccco2)c(O)c1/C=N/N1CCCCCC1	-17%	1	3%	-3%	-3%	142%	nt	nt	nt
CCN1/C(=C/C=C/C2=[N+](CC)c3ccccc3C2(C)C)C(C)(C)c2ccccc21	nt	?	nt	nt	32µM*	nt	38*	67*	67*	Pol kappa inh-2=67*
C=CCN1C(=O)NC(=O)/C(=C/c2c(CCN(C)C(=O)c3ccccc3)cc3c(c2OC)OCO3)C1=O	-10%	?	16%	?	1%	-14%	nt	nt	nt
CN1C(=O)/C(=C/C=C/c2ccco2)C(=O)NC1=S	25µM*	-90*	?	20µM*	5.6µM*	10µM*	nt	nt	nt	PGK validate=5.2µM*
Cc1cc(/C=C2\C(=O)NC(=O)N(Cc3ccccc3)C2=O)c(C)n1-c1ccc(Cl)c(C(=O)O)c1	18µM*	-94*	3.5µM*	79µM*	1.8µM*	8.9µM*	24*	21*	?	PGK validate=6.5µM*;Pol kappa inh-2=24*
O=C1NC(=O)N(Cc2ccco2)C(=O)/C1=C/C=C/c1ccco1	14µM*	-83*	?	25µM*	4µM*	?	6.7*	4.8*	43*
O=C1NC(=S)N(C2CC2)C(=O)/C1=C/c1ccc2c(c1)CCN2CCCCl	40µM*	-74*	20µM*	?	7.9µM*	22µM*	15*	19*	76*
CN1C(=O)C(=Cc2ccccc2OCc2ccc(Cl)cc2)C(=O)N(C)C1=O	-9%	-12	0%	-1%	-3%	55%	nt	nt	nt
C[N+]1(C)C2CC[C@H]1CC(OC(=O)C(CO)c1ccccc1)C2 (some centres undefined)	6%	1	nt	7%	-9%	17%	nt	nt	nt
CSCC[C@H](NC(=O)[C@@H](NC(=O)CNC(=O)[C@H](CC(=O)O)NC(=O)[C@H](CCSC)NC(=O)[C@@H](N)Cc1ccc(O)cc1)[C@@H](C)O)C(=O)N[C@@H](CO)C(=O)N[C@@H](CCC(N)=O)C(=O)N[C@H](C(=O)O)C(C)C	14%[60.1 µM]	nt	nt	nt	nt	nt	nt	nt	nt
O=C(Nc1ccc2nc(SCC(=O)N3CCCc4ccccc43)sc2c1)c1cccc(F)c1	-24%	nt	?	3%	-1%	-4%	nt	nt	nt
CC(C)(C)n1cccc1/C=C1\C(=O)NC(=O)N(c2ccccc2)C1=O	-2%	1	-10%	44%	-15%	?	nt	nt	nt
CCOC(=O)c1ccc(N=Cc2c(O)n(-c3ccc(OC)cc3)c(=S)[nH]c2=O)cc1	-25%	-1	-5%	?	?	-1%	3.8*	nt	9.5*
O=C(C1CCCN(S(=O)(=O)c2ccc(F)cc2)C1)N1CCOCC1 (centres undefined)	7%	2	nt	0%	-11%	48%	nt	nt	nt
O=C(C1CCN(S(=O)(=O)c2ccc(Br)s2)CC1)N1CCN(c2ccc(F)cc2)CC1	3%	nt	16%	-4%	-18%	23%	nt	nt	nt
CCOc1ccc(NC(=O)c2c(O)[nH]c(=O)[nH]c2=O)cc1	6%	7	nt	14%	-14%	19%	nt	nt	nt
Cc1ccc(/C=C2/C(=O)NC(=O)N(Cc3ccc(F)cc3)C2=O)o1	nt	nt	25%	nt	nt	nt	nt	nt	nt
COc1cc2c(ccc3c4cc(OC)c(OC)cc4c[n+](C)c23)cc1O	32µM*	-6	nt	3.5µM*	?	?	19*	nt	2.7*
O=c1[nH]c(=S)n(C2CC2)c(O)c1C=NCc1ccc(F)cc1	-18%	15	?	21%	2%	66%	nt	nt	nt
Clc1ccccc1C(c1ccccc1)(c1ccccc1)n1cccn1	6%[60.1 µM]	nt	nt	nt	nt	nt	nt	nt	nt
Cc1ccccc1-n1c(C)cc(/C=C2/C(=O)NC(=O)N(Cc3ccco3)C2=O)c1C	?	-30	-9%	-15%	?	?	nt	nt	?
C[n+]1c2ccccc2nc2ccc(NCCO)cc21	45µM*	-24	28µM*	40µM*	40µM*	?	75*	67*	43*	Pol kappa inh-2=42*
